Inconclusive results are not listed. Activity calls are given as the source filed them. How the source made its calls, unless noted: active means hit-call score of the fitted dose curve at least 0.9, where 1 is the maximum; inactive means score below 0.9.
Experiments:
[1] = target: Paired box protein Pax-6 (Homo sapiens) (UniProt P26367); experiment: ATG_Pax6_CIS: Attagene CIS-FACTORIAL HepG2 Assay for human Paired Box 6 (PAX6) (AID 2282956); details: HepG2 CIS-FACTORIAL PAX6 reporter transcription, RNA readout; actives raise or lower the signal
How it was run: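 Read-out is reporter transcript level, measured by RT-PCR with fluorescent primer extension and capillary electrophoresis after 24 h dosing of transfected HepG2 cells. Activity in either direction fitted relative to DMSO control.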

[2] = ATG_PXRE_CIS: Attagene CIS-FACTORIAL HepG2 Assay for human Pregnane X Receptor Element (PXRE) (AID 2282957); details: HepG2 Attagene CIS-FACTORIAL PXRE reporter, mRNA; actives raise or lower the signal
How it was run: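 Using HepG2 transfected with multiple reporter transcription units, endogenous factor-driven transcription was scored as reporter mRNA after 24 h exposure.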

[3] = ATG_RORE_CIS: Attagene CIS-FACTORIAL HepG2 Assay for human RAR-related Orphan Receptor Element (RORE) (AID 2282959); details: HepG2 Attagene cis-factorial RORE reporter, mRNA; actives raise or lower the signal
How it was run: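 Measured here: transcript induction of a cis-regulated reporter in HepG2 cells transiently transfected via FuGene 6. After 24 h, RNA was processed by RT-PCR and fluorescent capillary electrophoresis; DMSO defined baseline activity.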

[4] = ATG_Sox_CIS: Attagene CIS-FACTORIAL HepG2 Assay for human SRY-box transcription factor (SOX) (AID 2282960); details: HepG2 Attagene cis-factorial SOX reporter, mRNA; actives raise or lower the signal
How it was run: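 Using transiently transfected HepG2 cells, reporter transcription driven by cis elements was assessed 24 h after dosing. Signal was fluorescence of capillary-separated RT-PCR products, with DMSO defining baseline activity.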

[5] = target: Transcription factor Sp1 (Homo sapiens) (UniProt P08047); experiment: ATG_Sp1_CIS: Attagene CIS-FACTORIAL HepG2 Assay for human Specificity Protein 1 (Sp1) (AID 2282961); details: HepG2 Sp1 cis-reporter transcription, actives raise or lower the signal
How it was run: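 After transient transfection of HepG2 cells with cis-promoter reporter units and 24 h chemical treatment, reporter transcripts were quantified by RT-PCR and capillary electrophoresis fluorescence. Gain- and loss-of-signal fitted against DMSO.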

[6] = ATG_SREBP_CIS: Attagene CIS-FACTORIAL HepG2 Assay for human Sterol Regulatory Element Binding (SREBP) (AID 2282962); details: HepG2 Attagene cis-factorial SREBP reporter, mRNA; actives raise or lower the signal
How it was run: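 Endogenous SREBP activity read as cis-element-driven reporter transcript in transiently transfected HepG2, 24 h post-dosing; quantified via RT-PCR plus capillary electrophoresis of fluorescent fragments. Gain or loss of signal fitted relative to DMSO baseline.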

[7] = target: Signal transducer and activator of transcription 3 (Homo sapiens) (UniProt P40763); experiment: ATG_STAT3_CIS: Attagene CIS-FACTORIAL HepG2 Assay for human Signal Transducer and Activator of Transcription 3 (STAT3) (AID 2282963); details: HepG2, Attagene cis-factorial STAT3 reporter transcription; actives raise or lower the signal
How it was run: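 Fluorescence intensity of 6-FAM-labelled reporter fragments, separated by capillary electrophoresis after RT-PCR, gave the signal. Cells were HepG2 transfected with cis-element reporter units and treated 24 h; fitting was bidirectional relative to DMSO.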

[8] = ATG_TA_CIS: Attagene CIS-FACTORIAL HepG2 Assay for human TA Basal Promoter (AID 2282964); details: HepG2 Attagene CIS-factorial TA basal promoter reporter; actives raise or lower the signal
How it was run: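 Transient MRTU transfection of HepG2 preceded 24 h compound exposure. Reporter mRNA levels were then read by RT-PCR with capillary electrophoresis, and this background-control endpoint was fitted bidirectionally to DMSO.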

[9] = ATG_TCF_b_cat_CIS: Attagene CIS-FACTORIAL HepG2 Assay for human T-Cell-Factor with beta-catenin (TCF/b-cat) (AID 2282965); details: HepG2 TCF/beta-catenin cis-reporter transcription, actives raise or lower the signal
How it was run: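 Cells of the HepG2 line carry transiently transfected reporter units whose promoters respond to endogenous factors. Twenty-four hours post-dosing, reporter mRNA induction is measured by fluorescent RT-PCR and capillary electrophoresis, with DMSO as baseline.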

[10] = ATG_TAL_CIS: Attagene CIS-FACTORIAL HepG2 Assay for human TAL Basal Promoter (AID 2282966); details: HepG2 Attagene cis-factorial TAL promoter reporter; actives raise or lower the signal;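 further: background control endpoint measuring basal TAL promoter reporter mRNA not a specific factor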
How it was run: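 After 24 hours of chemical exposure, transfected HepG2 cells yielded RNA that was converted to 6-FAM-labelled, HpaI-digested reporter fragments for capillary electrophoresis. Values derive from bidirectional fitting against DMSO controls.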

[11] = ATG_TGFb_CIS: Attagene CIS-FACTORIAL HepG2 Assay for human Transforming Growth Factor (TGF) (AID 2282967); details: HepG2 Attagene CIS TGFb reporter, mRNA transcription; actives raise or lower the signal
How it was run: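 After a 24-hour incubation with compound, transfected HepG2 cells were lysed for RNA; reporter cDNA was amplified, fluorescently end-labeled and separated by CE. DMSO served as baseline for bidirectional fits.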

[12] = ATG_VDRE_CIS: Attagene CIS-FACTORIAL HepG2 Assay for human Vitamin D Receptor Element (VDRE) (AID 2282968); details: HepG2 VDRE cis-reporter transcription, actives raise or lower the signal
How it was run: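 Compounds were applied for 24 h to HepG2 cells transfected with promoter-regulated reporter units. Total RNA was reverse-transcribed, and reporter amplicons were fluorescently labelled and sized by capillary electrophoresis.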

[13] = target: Nuclear receptor subfamily 1 group I member 3 (Homo sapiens) (UniProt Q14994); experiment: ATG_CAR_TRANS: Attagene TRANS-FACTORIAL HepG2 Assay for human Constitutive Androstane Receptor (CAR) (AID 2282969; active means hit-call score of the fitted dose curve at least 0.9, where 1 is the maximum;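 further: activators raise reporter mRNA above DMSO so AC50 marks induction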); details: HepG2 Attagene TRANS-FACTORIAL CAR reporter
How it was run: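 Transiently transfected HepG2, multiplex TRANS reporters (CAR-Gal4 chimera driving GAL4-UAS reporter). 24 h dosing. Readout: reporter transcript by RT-PCR + capillary electrophoresis, fluorescence intensity; positive direction vs DMSO.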

[14] = target: Estrogen receptor (Homo sapiens) (UniProt P03372); experiment: ATG_ERa_TRANS: Attagene TRANS-FACTORIAL HepG2 Assay for human Estrogen Receptor alpha (ERa) (AID 2282970; active means hit-call score of the fitted dose curve at least 0.9, where 1 is the maximum); details: HepG2 Attagene TRANS ERa GAL4 reporter, mRNA
How it was run: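 Liver-derived HepG2 cells expressing chimeric nuclear receptor-Gal4 proteins from transient transfection were exposed for 24 hours. Gain of reporter mRNA signal versus DMSO, read by capillary electrophoresis of FAM-labelled PCR products, was recorded.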

[15] = target: X-box-binding protein 1 (Homo sapiens) (UniProt P17861); experiment: ATG_Xbp1_CIS: Attagene CIS-FACTORIAL HepG2 Assay for human X-box Binding Protein 1 (XBP1) (AID 2282972); details: HepG2 XBP1 cis-element reporter, Attagene multiplex; actives raise or lower the signal
How it was run: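 Reporter transcripts were quantified by RT-PCR with fluorescent primer extension and capillary electrophoresis after 24 h chemical exposure. Cells: transiently transfected HepG2 carrying cis-regulated reporter constructs; data fitted bidirectionally relative to DMSO.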

[16] = ATG_GAL4_TRANS: Attagene TRANS-FACTORIAL HepG2 Assay for GAL4 (Internal Marker) (AID 2282976; active means hit-call score of the fitted dose curve at least 0.9, where 1 is the maximum); details: HepG2 Attagene TRANS GAL4 internal marker reporter
How it was run: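 First, HepG2 cells were transfected with reporter units under GAL4-UAS control. Next, they were treated with chemical for 24 h. Finally, RNA was reverse-transcribed, PCR-amplified, FAM-labelled and resolved by capillary electrophoresis, with induction scored against DMSO.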

[17] = ATG_M_19_TRANS: Attagene TRANS-FACTORIAL HepG2 Assay for M19 Transcription Factor (Internal Marker) (AID 2282974; active means hit-call score of the fitted dose curve at least 0.9, where 1 is the maximum); details: HepG2 Attagene TRANS-FACTORIAL M19 internal marker reporter
How it was run: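 Gain-of-signal in reporter mRNA, relative to DMSO, was scored from capillary electrophoresis fluorescence. HepG2 cells carried transiently transfected multiple reporter transcription units and were incubated with test chemicals for 24 h.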

[18] = ATG_PPRE_CIS: Attagene CIS-FACTORIAL HepG2 Assay for human Peroxisome Proliferator-activated Response Element (PPRE) (AID 2282958); details: HepG2 PPRE cis-element reporter, Attagene transcription factor profiling; actives raise or lower the signal
How it was run: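 After human HepG2 hepatoma cells were transiently transfected with cis-promoter reporter constructs, they were exposed to test chemicals for 24 hours. Reporter RNA was then reverse-transcribed, PCR-amplified, FAM-labeled, HpaI-digested and quantified by capillary electrophoresis.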

[19] = target: Steroid hormone receptor ERR1 (Homo sapiens) (UniProt P11474); experiment: ATG_ERRa_TRANS: Attagene TRANS-FACTORIAL HepG2 Assay for human Estrogen-Related Receptor alpha (ERRa) (AID 2282971; active means hit-call score of the fitted dose curve at least 0.9, where 1 is the maximum); details: HepG2 Attagene TRANS reporter, ERRa transactivation
How it was run: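 Reporter transcript induction was quantified by RT-PCR and capillary electrophoresis of FAM-labelled, HpaI-cut products after 24 h treatment of HepG2 cells carrying transiently transfected GAL4-UAS reporter units and an exogenous ERRa-Gal4 fusion; activity scored as increase over DMSO.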

[20] = target: Estrogen-related receptor gamma (Homo sapiens) (UniProt P62508); experiment: ATG_ERRg_TRANS: Attagene TRANS-FACTORIAL HepG2 Assay for human Estrogen-Related Receptor gamma (ERRg) (AID 2282977; active means hit-call score of the fitted dose curve at least 0.9, where 1 is the maximum;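 further: hits increase reporter signal over DMSO so potencies reflect activators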); details: HepG2 Attagene TRANS reporter, ERRg transactivation
How it was run: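 Exogenous NR-Gal4 chimera activity measured as reporter transcript induction after 24 h in transiently transfected HepG2 cells. RNA reverse-transcribed, PCR-amplified, 6-FAM-labelled and resolved by capillary electrophoresis; increase over DMSO baseline.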

Measured: AC50

Estrogen receptor (Homo sapiens), sequence (P03372 whole entry, looked up, the tested form may be a part): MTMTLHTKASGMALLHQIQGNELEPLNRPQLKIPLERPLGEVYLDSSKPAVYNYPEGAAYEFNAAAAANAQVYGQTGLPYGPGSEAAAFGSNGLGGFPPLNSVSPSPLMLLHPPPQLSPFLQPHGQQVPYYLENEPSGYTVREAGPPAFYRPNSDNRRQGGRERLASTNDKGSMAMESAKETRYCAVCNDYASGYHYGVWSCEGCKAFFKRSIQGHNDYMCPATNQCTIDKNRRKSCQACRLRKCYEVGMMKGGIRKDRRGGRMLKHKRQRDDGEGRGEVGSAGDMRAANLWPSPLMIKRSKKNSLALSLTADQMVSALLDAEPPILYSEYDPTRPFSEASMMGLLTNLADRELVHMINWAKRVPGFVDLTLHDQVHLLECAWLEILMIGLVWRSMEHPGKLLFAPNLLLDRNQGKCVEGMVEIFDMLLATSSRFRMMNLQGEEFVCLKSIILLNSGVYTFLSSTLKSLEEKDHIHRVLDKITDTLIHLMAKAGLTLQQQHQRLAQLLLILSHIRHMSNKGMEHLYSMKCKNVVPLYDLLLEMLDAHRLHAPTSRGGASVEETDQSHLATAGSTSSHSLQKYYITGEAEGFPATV
Transcription factor Sp1 (Homo sapiens), sequence (P08047 whole entry, looked up): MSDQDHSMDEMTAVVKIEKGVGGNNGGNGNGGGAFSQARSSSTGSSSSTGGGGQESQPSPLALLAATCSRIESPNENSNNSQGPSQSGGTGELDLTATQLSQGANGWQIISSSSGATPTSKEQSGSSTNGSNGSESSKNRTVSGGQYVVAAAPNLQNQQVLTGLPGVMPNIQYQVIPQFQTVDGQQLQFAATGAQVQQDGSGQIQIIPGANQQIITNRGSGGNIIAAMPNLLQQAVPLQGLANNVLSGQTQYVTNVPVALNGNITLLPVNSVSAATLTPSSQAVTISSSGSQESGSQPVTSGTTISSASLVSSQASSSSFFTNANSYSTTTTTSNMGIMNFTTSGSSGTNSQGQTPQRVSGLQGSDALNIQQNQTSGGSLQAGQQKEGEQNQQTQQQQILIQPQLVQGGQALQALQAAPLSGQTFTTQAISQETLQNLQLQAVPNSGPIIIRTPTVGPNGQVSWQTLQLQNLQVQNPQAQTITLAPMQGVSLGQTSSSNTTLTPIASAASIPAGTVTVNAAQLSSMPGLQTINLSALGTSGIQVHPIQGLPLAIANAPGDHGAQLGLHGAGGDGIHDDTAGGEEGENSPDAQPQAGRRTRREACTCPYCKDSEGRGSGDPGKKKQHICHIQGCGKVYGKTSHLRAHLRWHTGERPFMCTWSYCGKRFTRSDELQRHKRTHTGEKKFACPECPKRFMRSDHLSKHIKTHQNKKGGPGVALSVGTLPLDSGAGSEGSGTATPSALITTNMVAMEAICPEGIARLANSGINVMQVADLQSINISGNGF
Nuclear receptor subfamily 1 group I member 3 (Homo sapiens), sequence (Q14994 whole entry, looked up, the tested form may be a part): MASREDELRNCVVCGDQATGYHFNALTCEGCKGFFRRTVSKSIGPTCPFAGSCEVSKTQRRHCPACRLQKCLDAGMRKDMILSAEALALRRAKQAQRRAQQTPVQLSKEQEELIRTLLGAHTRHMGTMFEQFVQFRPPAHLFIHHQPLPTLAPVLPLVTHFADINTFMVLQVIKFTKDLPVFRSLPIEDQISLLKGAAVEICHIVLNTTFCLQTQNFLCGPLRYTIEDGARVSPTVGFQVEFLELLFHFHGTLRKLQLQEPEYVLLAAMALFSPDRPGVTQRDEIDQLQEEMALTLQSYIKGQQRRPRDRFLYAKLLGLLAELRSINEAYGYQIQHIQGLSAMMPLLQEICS
Signal transducer and activator of transcription 3 (Homo sapiens), sequence (P40763 whole entry, looked up, the tested form may be a part): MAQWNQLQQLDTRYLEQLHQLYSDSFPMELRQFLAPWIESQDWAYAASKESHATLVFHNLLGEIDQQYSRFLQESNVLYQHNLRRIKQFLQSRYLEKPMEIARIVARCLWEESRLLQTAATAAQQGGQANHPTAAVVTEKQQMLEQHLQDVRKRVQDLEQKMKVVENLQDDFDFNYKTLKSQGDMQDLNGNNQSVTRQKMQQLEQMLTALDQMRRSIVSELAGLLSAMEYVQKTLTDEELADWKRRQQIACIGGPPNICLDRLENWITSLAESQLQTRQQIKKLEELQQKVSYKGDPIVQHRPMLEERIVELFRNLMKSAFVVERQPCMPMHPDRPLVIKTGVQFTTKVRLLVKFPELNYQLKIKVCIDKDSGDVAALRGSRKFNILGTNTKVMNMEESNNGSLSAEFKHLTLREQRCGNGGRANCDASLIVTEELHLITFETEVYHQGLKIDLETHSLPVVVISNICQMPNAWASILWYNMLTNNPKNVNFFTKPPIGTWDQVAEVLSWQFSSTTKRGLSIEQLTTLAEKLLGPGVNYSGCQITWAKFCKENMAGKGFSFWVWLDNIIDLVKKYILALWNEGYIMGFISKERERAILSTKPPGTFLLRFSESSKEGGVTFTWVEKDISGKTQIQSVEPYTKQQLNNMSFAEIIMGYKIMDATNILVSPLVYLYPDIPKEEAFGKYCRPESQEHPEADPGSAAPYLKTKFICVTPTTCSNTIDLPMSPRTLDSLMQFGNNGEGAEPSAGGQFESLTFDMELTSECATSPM
X-box-binding protein 1 (Homo sapiens), sequence (P17861 whole entry, looked up): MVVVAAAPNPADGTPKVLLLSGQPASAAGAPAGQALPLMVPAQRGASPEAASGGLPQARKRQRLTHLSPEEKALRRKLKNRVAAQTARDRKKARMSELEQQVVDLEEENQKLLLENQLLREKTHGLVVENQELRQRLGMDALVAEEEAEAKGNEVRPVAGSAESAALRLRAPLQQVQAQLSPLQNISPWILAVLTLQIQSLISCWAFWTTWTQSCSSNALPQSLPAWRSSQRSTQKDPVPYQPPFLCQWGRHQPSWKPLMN
Paired box protein Pax-6 (Homo sapiens), sequence (P26367 whole entry, looked up): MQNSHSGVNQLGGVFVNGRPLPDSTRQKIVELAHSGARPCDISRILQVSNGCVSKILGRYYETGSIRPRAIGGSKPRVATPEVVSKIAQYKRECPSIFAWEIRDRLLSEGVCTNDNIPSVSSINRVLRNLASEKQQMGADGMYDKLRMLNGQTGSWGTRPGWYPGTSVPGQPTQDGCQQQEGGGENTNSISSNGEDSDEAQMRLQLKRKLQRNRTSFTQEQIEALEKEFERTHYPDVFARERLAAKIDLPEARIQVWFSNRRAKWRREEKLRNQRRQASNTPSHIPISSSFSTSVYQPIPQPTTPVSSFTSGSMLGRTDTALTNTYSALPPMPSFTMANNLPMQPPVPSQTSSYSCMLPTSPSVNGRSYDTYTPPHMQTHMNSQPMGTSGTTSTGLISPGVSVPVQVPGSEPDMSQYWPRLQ
Steroid hormone receptor ERR1 (Homo sapiens), sequence (P11474 whole entry, looked up, the tested form may be a part): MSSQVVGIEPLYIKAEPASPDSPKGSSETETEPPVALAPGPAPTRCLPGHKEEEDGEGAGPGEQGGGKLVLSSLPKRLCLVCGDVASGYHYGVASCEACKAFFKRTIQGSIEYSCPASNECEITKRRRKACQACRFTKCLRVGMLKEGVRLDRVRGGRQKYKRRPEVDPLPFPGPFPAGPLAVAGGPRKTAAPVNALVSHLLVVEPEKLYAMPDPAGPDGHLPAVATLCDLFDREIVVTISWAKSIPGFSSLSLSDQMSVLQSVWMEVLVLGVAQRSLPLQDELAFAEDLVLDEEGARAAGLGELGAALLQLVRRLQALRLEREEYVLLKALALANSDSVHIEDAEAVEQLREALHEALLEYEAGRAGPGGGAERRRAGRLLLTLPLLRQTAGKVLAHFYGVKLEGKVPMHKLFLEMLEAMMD
Estrogen-related receptor gamma (Homo sapiens), sequence (P62508 whole entry, looked up, the tested form may be a part): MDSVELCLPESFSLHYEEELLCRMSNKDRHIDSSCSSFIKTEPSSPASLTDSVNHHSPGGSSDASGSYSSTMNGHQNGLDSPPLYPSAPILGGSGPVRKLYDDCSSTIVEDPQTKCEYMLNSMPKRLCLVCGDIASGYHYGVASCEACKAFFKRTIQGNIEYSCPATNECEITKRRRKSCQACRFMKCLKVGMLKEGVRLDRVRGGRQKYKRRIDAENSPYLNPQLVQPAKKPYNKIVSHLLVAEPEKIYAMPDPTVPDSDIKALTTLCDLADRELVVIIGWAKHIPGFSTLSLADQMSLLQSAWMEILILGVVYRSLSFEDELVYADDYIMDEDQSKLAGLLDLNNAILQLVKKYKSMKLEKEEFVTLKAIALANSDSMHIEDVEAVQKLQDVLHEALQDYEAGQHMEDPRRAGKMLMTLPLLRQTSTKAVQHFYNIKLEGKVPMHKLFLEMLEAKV

O=c1c2ccccc2oc2ccccc12
active: [2] 27.1 µM | [14] 27.8 µM
not listed: [17] | [18] | [19] | [20]
inactive: all other assays above

O=C1CCCCCCCCCCC(=O)OCCO1
not listed: [18] | [19] | [20]
inactive: all other assays above

CC(=O)[C@@]1(O)CC[C@H]2[C@@H]3C[C@H](C)C4=CC(=O)C=C[C@]4(C)[C@@]3(F)[C@@H](O)C[C@@]21C
not listed: [3] | [12] | [13] | [14] | [16] | [17] | [20]
inactive: all other assays above

O=C1c2cccc(O)c2C(=O)c2c(O)cc(CO)cc21
active: [2] 8.72 µM | [14] 5.81 µM
not listed: [16] | [18]
inactive: all other assays above

O=Nc1ccc(O)cc1
active: [14] 48.5 µM
not listed: [3] | [11] | [12] | [13] | [16] | [17] | [19] | [20]
inactive: all other assays above

COc1ccc(-c2coc3cc(O)ccc3c2=O)cc1
inactive: [1] | [18] | [4] | [5] | [6] | [7] | [8] | [10] | [12] | [15]
active: [2] 11.3 µM | [14] 1.21 µM

C1=Cc2ccccc2C1
active: [2] 9.16 µM | [14] 65.8 µM
not listed: [3] | [8] | [17] | [19]
inactive: all other assays above

O=C(C(Cl)Cl)N1CCOC12CCCCC2
active: [1] 13.1 µM | [8] 12 µM
not listed: [3] | [6] | [13] | [14] | [16] | [19] | [20]
inactive: all other assays above

C[C@]12C=CC(=O)C=C1CC[C@@H]1[C@@H]2[C@@H](O)C[C@@]2(C)[C@H]1CC[C@]2(O)C(=O)CO
active: [2] 100 µM
not listed: [6] | [8] | [12] | [13] | [14] | [18]
inactive: all other assays above

C=C(C)c1cccc(C(C)(C)N=C=O)c1
active: [2] 0.0919 µM | [12] 0.377 µM
not listed: [6] | [14] | [16] | [18] | [19] | [20]
inactive: all other assays above

O=C(Nc1ccccc1SSc1ccccc1NC(=O)c1ccccc1)c1ccccc1
active: [2] 4.44 µM | [3] 2.56 µM
not listed: [7] | [8] | [12] | [16] | [18] | [20]
inactive: all other assays above

C=CC(=O)OCCOC(=O)C=C
inactive: [4] | [6] | [8] | [10] | [11] | [15]
active: [1] 14.9 µM | [2] 26.5 µM | [3] 27.3 µM | [5] 25.3 µM | [9] 26.7 µM | [12] 10.5 µM

C=C[Si](C)(C)O[Si](C)(C)C=C
active: [2] 27.9 µM
not listed: [11] | [13] | [14] | [15] | [18] | [19] | [20]
inactive: all other assays above

O=[N+]([O-])C1(Br)COCOC1
active: [4] 51.9 µM | [5] 50.2 µM | [9] 55.7 µM | [15] 53.1 µM
not listed: [8] | [13] | [18] | [20]
inactive: all other assays above

COc1ccc2nc(N)sc2c1
not listed: [7] | [13] | [16] | [17] | [18] | [19] | [20]
inactive: all other assays above

O=C(O)c1cc(Cl)cc([N+](=O)[O-])c1Cl
not listed: [12] | [14] | [18] | [19] | [20]
inactive: all other assays above

NC(CO)(CO)CO
inactive: [1] | [3] | [4] | [5] | [6] | [9] | [10] | [11] | [15]
active: [2] 42 µM

From PubChem BioAssay (EPA / NIEHS)
